Several values for one entry are separate records, joined by “and”; a condition that tells them apart may be missing. Identical values can stand only once. Inconclusive results are not listed. A number with no mark means an inactive call. Calls come from the whole dose curve; as a rule, active = well fitted activation curve with a large enough effect; inconclusive = small, poorly fitted or top-dose-only effect; inactive = no such curve, though single readings can be large or run the other way.
target: Cellular tumor antigen p53 (Homo sapiens) (UniProt P04637); test: Primary qHTS for small molecule compounds that upregulate eGFP-tagged delta133p53alpha (in N-terminal) cells. (AID 2060322); settings: NCI-H358 eGFP-delta133p53alpha fluorescence, 24 h; activation: hits give high values;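 note: cells pre-induced with doxycycline then dosed without doxycycline; series mostly up to about 56 µM; 0% = DMSO vehicle and 100% = reference activator; nearly all actives have a fitted effect of over 75% in size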
How it was run: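 NCI-H358 cells pre-induced 24 h with 10 ng/ml doxycycline for eGFP-delta133p53alpha, plated dox-free and exposed 24 h at 37C to titrated compounds. Fixed, Hoechst-stained; gated GFP peak intensity by laser scanning cytometry, normalized to DMSO (0%) and 57.5 uM 5-azacytidine (100%).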

Cellular tumor antigen p53 (Homo sapiens), sequence (P04637 whole entry, looked up): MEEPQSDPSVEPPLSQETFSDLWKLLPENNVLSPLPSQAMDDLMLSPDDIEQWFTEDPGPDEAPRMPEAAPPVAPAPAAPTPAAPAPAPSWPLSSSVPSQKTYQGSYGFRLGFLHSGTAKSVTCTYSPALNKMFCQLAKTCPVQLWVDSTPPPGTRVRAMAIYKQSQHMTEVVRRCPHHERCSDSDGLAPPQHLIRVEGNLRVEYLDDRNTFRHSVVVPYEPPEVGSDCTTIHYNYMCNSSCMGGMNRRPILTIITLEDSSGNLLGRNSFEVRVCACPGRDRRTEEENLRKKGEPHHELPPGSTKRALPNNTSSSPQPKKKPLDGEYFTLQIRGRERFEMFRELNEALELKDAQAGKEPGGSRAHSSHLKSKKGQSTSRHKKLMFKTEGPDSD

Row | SMILES | activation
1 | OC[C@H]1O[C@@H](OC(CCCCc2ccc(O)cc2)CCc2ccc(O)cc2)[C@H](O)[C@@H](O)[C@@H]1O (stereo partly specified) | -9.92%
2 | COC(=O)c1c(C)cc(OC(=O)c2c(C)cc(OC)cc2OC)cc1O[C@@H]1O[C@H](CO)[C@@H](O)[C@H](O)[C@H]1O | -15.3%
3 | O=C(O)c1cc(O[C@@H]2O[C@H](CO[C@@H]3OC[C@@H](O)[C@H](O)[C@H]3O)[C@@H](O)[C@H](O)[C@H]2O)c2ccccc2c1O | 9.92%
4 | CC1=C2CC3C(CCC3(C)O)C(C)(O)CC2OC1=O (stereo unspecified) | -2.68%
5 | Cn1cc(-c2ccncc2)c(-c2ccc(OCc3ccc4ccccc4n3)cc2)n1 | -22.8% and -12.9%
6 | Cc1[nH]c(/C=C2\C(=O)Nc3cc(-c4ccccc4)ccc32)c(C)c1CCC(=O)O | -26.3%
7 | O=C1NC(=O)C(c2cn(-c3ccccc3)nc2-c2ccc(F)cc2)N1 (stereo unspecified) | 4.33%
8 | Oc1ccc(Nc2nc(-c3ccc(Cl)cc3)cs2)cc1 | 24.1%
9 | CC1(C)O[C@@]2(C)CC[C@@H]1C[C@@H]2OC1OC(CO)C(O)C(O)C1O (stereo partly specified) | -6.11%
10 | CC(CC(C)O[C@@H]1O[C@H](CO)[C@@H](O)[C@H](O)[C@H]1O)OC(=O)/C=C/c1ccc(O)cc1 (stereo partly specified) | 3.82%
11 | C[C@@H]1O[C@@H](O[C@@H]2[C@@H](O)[C@@H](O[C@]3(CO)O[C@H](CO)[C@@H](O)[C@@H]3OC(=O)/C=C/c3ccc(O)cc3)O[C@H](CO)[C@H]2OC(=O)/C=C/c2ccc(O)cc2)[C@H](O)[C@H](O)[C@H]1O[C@@H]1O[C@@H](C)[C@H](O[C@@H]2OC[C@](O)(CO)[C@H]2O)[C@@H](O)[C@H]1O | -2.68%

Source: PubChem BioAssay (NCATS)
